Compound activity deposited in PubChem BioAssay by National Center for Advancing Translational Sciences (NCATS).
BRCA1 expr act – increases BRCA1 expression; MCF7-BRCA1-FFLuc reporter, luminescence, 48 h; response scale: scaled: vehicle 0%, 10 µM genistein 100%; Potency, µM (highest dose often 46.1 µM), for inactives: top-dose activation, usual class: activators; AID 624202; 380,000 compounds, 1.1% hits; further: potency means the concentration at half of the fitted maximal effect; nearly all actives have a fitted effect of over 80% in size
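Luminescence from a BRCA1-driven firefly luciferase in MCF7 cells was the read-out, taken 15 min after substrate addition following 48 h compound exposure at 37 °C. Data were normalized to a 10 microM genistein control and DMSO vehicle.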
Nrf2 ARE act – activates Nrf2 signaling. Potency, µM (highest dose often 46.1 µM), without a hit: top-dose activation, hits mostly activators. AID 624171. 410,000 compounds, 0.31% hits. AREc32 ARE-luciferase reporter (MCF7-derived line), luminescence, 24 h; further: potency means the concentration at half of the fitted maximal effect; % of control where 0% means no effect; nearly all actives have a fitted effect of over 65% in size
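Luminescent ARE reporter assay in AREc32_Fluc cells: overnight plating at 37 deg C, 24 hr compound incubation, Steady-Glo added, 30 min RT before reading.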
ELG1 repair inh – blocks ELG1-dependent DNA repair in HEK293T cells; HEK293T ELG1-luciferase reporter, luminescence, 16 h; DNA damage induced by 5-fluorouridine; Potency, µM (series often up to 46.1 µM), for inactives: top-dose activity change, negative = inhibition, actives largely listed as inhibitors; 330,000 compounds, 2.3% hits; AID 504467; further: potency means the concentration at half of the fitted maximal effect; on the % scale 0 is the no-effect control and ±100 the full control effect; nearly all actives have a fitted effect of over 55% in size
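Step one: seed 2,000 cells per well. Step two: pin-transfer compound or DMSO alongside 5-fluorouridine. Step three: incubate 16 hr, 37 °C, 5% CO2. Step four: add ONE-Glo, wait 30 min, read luminescence.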
IL-2 act – activates IL-2 in a cell-based reporter assay; IL-2 activation reporter assay, cell-based qHTS; stimulated with anti-CD3/CD4/CD28 beads; in transgenic mouse T cells; activation, % (series mostly up to about 46 µM); 360,000 compounds, 0.065% hits; in the data active means activation above about 50%; inconclusive means mostly about 30% to 49%; further: 0% is about no effect
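Quantitative HTS in unstimulated transgenic mouse T cells, with memory T cells as non-tolerant control and PMA/ionomycin as tolerance-bypass control. Compound pretreatment lasted 60 minutes before 18 h bead stimulation; EGFP/DsRed fluorescence read.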
Starred values were filed as active, the others as inactive; ? = inconclusive; nt = not tested or not shown; [ ] = dose if it differs, or a comment. This is a sample that favours compounds with a hit; in the whole collection about 3.1% have one here. Unless noted, the call rests on the fitted dose curve; in most records, active means well fitted curve in the direction sought with a large enough effect; inconclusive means small, poorly fitted or top-dose-only effect, or another doubt; inactive means no such curve, though single readings can be large; an effect the other way counts as inactive or inconclusive.

SMILES	BRCA1 expr act	Nrf2 ARE act	ELG1 repair inh	IL-2 act
COc1cccc(N2CCc3c(C)nc4ccc(Cl)cc4c32)c1	-70%	1%	23µM*	-5
COc1ccccc1NC(=O)COC(=O)CC(C)(C)CC1=NS(=O)(=O)c2ccccc2N1	8%	0%	?	-6
COc1cc(Cl)ccc1NC(=O)COc1ccccc1C(=O)N1CCN(c2ccc(O)cc2)CC1	-29%	3%	13µM*	1
O=C(c1ccco1)n1nc(-c2ccccc2)nc1NCc1ccccc1Cl	-1%	0%	nt	nt
CCCCOc1ccc(C(=S)N2CCC(C(N)=O)CC2)cc1	4µM*	2%	?	0
COc1ccc(C2/C=C\CC(OCc3ccccc3)CC(=O)N2Cc2cccc(F)c2)cc1 (configuration not stated)	-32%	4%	21µM*	-1
NC(=O)C1CCN(c2nc(-c3ccc4ccccc4c3)cs2)CC1	13µM*	5%	?	0
COCCNC(=O)c1noc2c1CCc1cc(OC)ccc1-2	2.2µM*	0%	?	-1
O=C1CC(c2ccc(F)cc2)Sc2ccccc2N1 (configuration not stated)	-26%	1%	26%	0
O=C(CCN1C(=O)/C(=C\C=C\c2ccccc2)SC1=S)Nc1cccc(C(=O)O)c1	6.3µM*	0%	?	-4
CCNC(=O)c1c(NC(=O)c2nc(SC)ncc2Cl)sc2c1CCCC2	12%	nt	nt	nt
CCOC(=O)C1CCN(c2cc3c(cc2NC(=O)c2cc(OC)ccc2Br)n(C)c(=O)n3C)CC1	5%	4%	?	-4
CC(/C=N\NC(=O)c1cc(C)oc1C)=C\c1ccccc1	2µM*	3%	?	-2
Cn1nc(C(=O)Nc2ccc(Br)cc2)cc1C(=O)Nc1ccc(Br)cc1	-42%	2%	-2%	0
CCN(CC)S(=O)(=O)c1ccc(Cl)c(NC(=O)COC(=O)c2ccc(O)cc2)c1	-21%	4%	?	-1
Cc1c(C(=O)N2CCN(c3ncccn3)CC2)oc2ccc(F)cc12	-7%	2%	?	0
CCCC(=O)Nc1nc(C)c(-c2csc(Nc3ccccc3OC)n2)s1	0%	0%	23µM*	0
N/C(=N\OC(=O)c1cccc2ccccc12)c1cccnc1	?	2µM*	?	-2
Cc1cc(N2CCOCC2)nc2ccc(Cl)cc12	7.9µM*	4%	?	-1
Cc1ccc(-n2c(C)nc3ccsc3c2=O)cc1	-1%	0%	nt	-1
COc1cccc(C(=O)Nc2cccc(C(=O)OCc3cc(=O)n4nc(C5CC5)sc4n3)c2)c1	nt	4%	nt	nt
Cc1ccc(S(=O)(=O)N2CCN(c3nc(-c4cccs4)nc4c3ncn4COC(=O)C(C)(C)C)CC2)cc1	0%	nt	nt	nt
COc1ccc(CCn2c(-c3ccco3)nc3ccccc3c2=O)cc1OC	-27%	0%	10µM*	8
COc1ccc(-c2cc3nc(-c4ccccc4)cc(N4CCC5(CC4)OCCO5)n3n2)cc1	-48%	0%	21µM*	-1
COc1ccc2cc3c(N)nn(C(=O)Cc4c[nH]c5ccccc45)c3nc2c1	-60%	-4%	1.5µM*	0
SMILES	BRCA1 expr act	Nrf2 ARE act	ELG1 repair inh	IL-2 act
COc1ccc2c(C)c(CCC(=O)NCCc3ccccc3OC)c(=O)oc2c1	nt	-1%	nt	nt
Cc1cccc(N2CCN(C(=O)c3cn(CC(C)C)c(=O)c4c3c3ccccc3n4C)CC2)c1C	nt	0%	nt	nt
Cc1c(C(=O)Nc2ccc(F)cc2F)nnn1-c1ccccc1Br	nt	5%	nt	nt
COc1ccccc1N1CCN(CCCNC(=O)C2CCCN(c3ncnc4c3nc3n4CCCCC3)C2)CC1 (configuration not stated)	-25%	0%	12µM*	-1
O=C(NC(=S)Nc1ccccc1[N+](=O)[O-])c1ccccc1Cl	13µM*	8%	?	2
COc1ccc(NC(=O)Nc2ccc(F)cc2F)c(C)c1	18%	0%	?	0
CCc1ccc(NC(=O)CCCN2C(=O)C3CC=CCC3C2=O)cc1 (configuration not stated)	7.9µM*	3%	-7%	-1
N/C(=N\OC(=O)COc1ccccc1)c1ccccn1	13µM*	4%	?	1
CCOCCn1c(CN(Cc2ccccc2)Cc2ccccc2)nc2c1c(=O)[nH]c(=O)n2C	-21%	-1%	-27%	3
O=[N+]([O-])c1ccc(C(=S)N2CCCC2)cc1	-15%	0%	?	-5
Cc1ccc(-c2nn(CC(=O)NCc3ccccc3)c3c2cnc2ccc(F)cc23)cc1C	nt	4%	nt	nt
CCc1nc2c(OCc3cccc(Cl)c3)cccn2c1N(C)C(=O)C(C)C	-39%	3%	nt	0
Cc1ccccc1N1CCN(CC(=O)Nc2ccccc2C(=O)NC2CC2)CC1	-27%	0%	21µM*	-1
CCOC(=O)CNC(=O)c1sc(NC(=O)c2cccc(F)c2)nc1C	8.9µM*	3%	?	-2
COc1ccc(-n2c(=O)c3c4c(sc3n(Cc3ccc(C)cc3C)c2=O)CCC4)c(OC)c1	nt	0%	nt	nt
CCOc1ccc(CCNC(=O)c2ccc3c(=O)[nH]c4c(C(=O)NC(C)C)sc(=S)n4c3c2)cc1	-5%	2%	?	-1
N#Cc1ccccc1Oc1ccc(S(=O)(=O)N2CCCCC2)cn1	10µM*	-1%	?	-2
NS(=O)(=O)c1ccc(NC(=S)Nc2ccn(Cc3cccc4ccccc34)n2)cc1	-68%	11%	21µM*	-2
Cc1cc(C)c(NC(=O)CN2C(=O)CCSc3ccc(S(=O)(=O)N4CCCC4)cc32)c(C)c1	nt	0%	nt	nt
CSc1nc(-c2ccc(C)cc2)nc(C(Cl)Cl)n1	-49%	0%	?	1
Cc1c(CC(=O)NC(C)C)c(=O)oc2cc3c(cc12)CCC(C)(C)O3	11µM*	1%	?	-1
NC(=O)c1ccsc1NC(=O)COC(=O)c1ccc(Cl)c(N)c1	-10%	-1%	12µM*	0
COC(=O)c1c(NC(=O)CN2CCN(C(=O)c3ccco3)CC2)c2c(C)cccc2n1C	-18%	0%	?	1
Cc1cc(N/N=C/c2c(O)ccc3ccccc23)nc(-c2ccccc2O)n1	-85%	7.1µM*	23µM*	0
Cc1ccc(-n2c(=O)c3ccc(C(=O)NCc4ccccc4Cl)cc3n(CC(=O)Nc3cccc(F)c3)c2=O)cc1	2%	-1%	nt	nt
